# Assay outcomes deposited in PubChem BioAssay by National Center for Advancing Translational Sciences (NCATS).
# CBFb RUNX1 block: qHTS Assay for Compounds Blocking the Interaction Between CBF-beta and RUNX1 for the Treatment of Acute Myeloid Leukemia; Runt-related transcription factor 1 (Homo sapiens) + Core-binding factor subunit beta …; AlphaScreen CBFb-His/RUNX1-biotin binding, biochemical; Potency, µM (highest dose often 59.8 µM), without a hit: at the highest dose activity, negative = inhibition, actives largely listed as inhibitors; 230,000 tested, under 10 active; note: % of control where 0% means no effect
# Target sequence (Q01196 whole entry, looked up): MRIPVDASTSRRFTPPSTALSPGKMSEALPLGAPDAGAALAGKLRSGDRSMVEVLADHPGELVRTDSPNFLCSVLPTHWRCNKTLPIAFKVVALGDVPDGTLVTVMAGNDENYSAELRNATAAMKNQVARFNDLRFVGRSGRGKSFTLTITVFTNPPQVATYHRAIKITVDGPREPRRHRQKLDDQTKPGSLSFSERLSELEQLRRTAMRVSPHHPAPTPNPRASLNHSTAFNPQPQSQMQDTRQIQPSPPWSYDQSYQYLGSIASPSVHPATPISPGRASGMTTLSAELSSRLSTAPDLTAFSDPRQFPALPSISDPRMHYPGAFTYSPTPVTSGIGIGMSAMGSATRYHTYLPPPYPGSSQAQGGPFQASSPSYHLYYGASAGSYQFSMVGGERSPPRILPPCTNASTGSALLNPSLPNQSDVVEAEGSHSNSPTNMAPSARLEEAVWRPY
# Target sequence (Q13951 whole entry, looked up): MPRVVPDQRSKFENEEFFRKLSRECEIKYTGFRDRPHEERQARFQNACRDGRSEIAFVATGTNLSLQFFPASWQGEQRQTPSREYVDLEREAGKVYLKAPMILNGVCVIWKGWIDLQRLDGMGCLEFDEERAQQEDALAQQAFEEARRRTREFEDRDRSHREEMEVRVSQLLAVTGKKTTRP
#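 Compounds were screened at multiple concentrations against a preformed CBF-beta(His)/RUNX1(biotin) complex (30 nM of each) for 15 min at room temperature, followed by 90 min with nickel and streptavidin beads and AlphaScreen reading.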
# a7 integrin act: qHTS for Activators of Integrin-Mediated Alleviation for Muscular Dystrophy. alpha7betagal myoblasts, beta-gal FDG fluorescence, 48 h. Potency, µM (series often up to 38.3 µM), without a hit: top-dose activation, hits mostly activators. 0.064% of 350,000 active;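 note: potency is the fitted concentration of half-maximal effect; 100% = response of the positive control SU9516; nearly all actives have a fitted effect of over 60% in size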
#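 Alpha7betagal+/- myoblasts (passage 13) were plated 16-24 hr, then exposed to compounds (1:260 dilution of DMSO stock) for 48 hours at 37C. After MPER lysis, β-galactosidase reporter activity was read as FDG fluorescence (ex 480/em 540) after 30 minutes.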
# N370S GC mod: qHTS Assay for Inhibitors and Activators of N370S glucocerebrosidase as a Potential Chaperone Treatment of Gaucher Disease | Lysosomal acid glucosylceramidase (Homo sapiens), P04062 | N370S GC spleen homogenate, 4MU-glucoside fluorescence | Potency, µM (top dose mostly 59.4 µM), for inactives: at the highest dose activity change, negative = inhibition, actives largely listed as inhibitors | 0.092% of 330,000 active | AID 2101, 2009;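 note: potency is the fitted concentration of half-maximal effect; 0% = full enzyme activity and -100% = no enzyme basal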
# ClpP mod: qHTS Assay for Activators of ClpP; AID 651965, 2013; purified B. subtilis ClpP, FRET peptide cleavage, 20 min; 1.9% of 340,000 active; Potency, µM (highest dose often 57.5 µM), for the others: top-dose activity change, negative = active; ATP-dependent Clp protease proteolytic subunit (Bacillus subtilis (strain 168)), P80244; active = well fitted falling curve with a large enough effect; inconclusive = small, poorly fitted or top-dose-only effect; inactive = no such curve, though single readings can be large or run the other way; note: potency is the fitted concentration of half-maximal effect; the source files actives as falling curves though it sought activators and does not explain the sign; nearly all actives have a fitted effect of over 65% in size
#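 Buffer: 100 mM Tris/HCl pH8, 100 mM KCl, 0.05% low protease BSA, 2.5% glycerol, 0.01% Tween-20. ClpP 10 microg/mL final; 20 min RT; delta FRET normalized to ADEP and DMSO controls.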
# GRP78 ERSR act: qHTS for Inducers of the Endoplasmic Reticulum Stress Response (ERSR) in Human Glioma: qHTS | U87-MG GRP78 promoter luciferase reporter, 16 h | 0.02% of 420,000 active | Potency, µM, for inactives: top-dose activation, hits mostly activators; note: potency is the fitted concentration of half-maximal effect; series mostly up to about 76 µM; % of control where 0% means no effect; nearly all actives have a fitted effect of over 35% in size
#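 Stably transfected U87-MG glioma cells carrying a GRP78-based luciferase sensor; 16 h compound incubation. Luminescence end-point read 10 min after Bright-Glo addition at room temperature.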
# Apoferritin bind: qHTS Assay for Identification of Novel General Anesthetics | 0.074% of 350,000 active | Potency, µM (highest dose often 77.5 µM), inactives show top-dose activity change, negative = displacement, hits mostly inhibitors | Ferritin light chain (Equus caballus), P02791 | apoferritin/1-aminoanthracene competitive binding, fluorescence; note: potency is the fitted concentration of half-maximal effect; % is set by controls: 0 for no effect and ±100 for the full control effect; nearly all actives have a fitted effect of over 20% in size
#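 In PBS, apoferritin at 10 uM is loaded with 1-AMA from a 50% saturated solution. After 10 min of compound exposure at ambient temperature, reduced 535 nm fluorescence indicates probe displacement.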
# * = called active by the depositor; i = inactive; ? = inconclusive; / = no result given. This excerpt belongs to a sample that is enriched for hits. Unless noted, calls come from the whole dose curve; as a rule, active = well fitted curve in the direction sought with a large enough effect; inconclusive = small, poorly fitted or top-dose-only effect, or another doubt; inactive = no such curve, though single readings can be large; an effect the other way counts as inactive or inconclusive.
SMILES,CBFb RUNX1 block,a7 integrin act,N370S GC mod,ClpP mod,GRP78 ERSR act,Apoferritin bind
COc1ccccc1C1CN(Cc2cccc(O)c2)Cc2ccccc2O1 (stereo not drawn),/,/,/,/,-6.3%,/
COc1ccc(-c2ccc(-c3noc(-c4ccc(OC)c(OC)c4)n3)c(OC)n2)cc1,-8.4%,/,1.2%,/,/,-14.1%
COc1cc2c(NC3CCN(C)CC3)nc(N3CCCCC3)nc2cc1OCCOCCN(C)C,/,/,/,4.5%,-6.4%,/
CN(C)c1ccc(/C=C/c2sc3ccccc3[n+]2Cc2ccccc2)cc1,/,/,/,3.3%,-8.8%,/
CC#CC[C@@H](C)[C@@H](O)/C=C/[C@H]1[C@H]2c3cccc(CCCC(=O)O)c3O[C@H]2C[C@@H]1O,/,/,/,/,-2.9%,/
COc1ccc2nc(/N=C(\N)NC(=O)C(C)(C)C)nc(C)c2c1,-2.5%,7.4%,-28.7%,31.6µM*,0.6%,?
Cc1ccc(S(=O)(=O)N2CCC(C)CC2)cc1,/,10.2%,-0.3%,0.4%,-3.2%,-13.6%
COc1ccc(-c2nc(CCNC(=O)c3cccs3)cs2)cc1OC,/,/,/,28.2µM*,-5.0%,1.1%
Cc1cccc(Oc2nc3ccccn3c(=O)c2/C=C(\C#N)C(=O)NC2CCS(=O)(=O)C2)c1 (stereo not drawn),-5.3%,-28.5%,8.0%,25.1µM*,-1.8%,6.7%
O=C(Cc1ccccc1)Nc1cccc(-c2nc3cccnc3s2)c1,/,/,/,35.5µM*,1.6%,-6.4%
Cc1cccc(C(=O)NCc2ccc(S(N)(=O)=O)cc2)c1[N+](=O)[O-],-15.8%,-15.2%,0.9%,28.2µM*,-1.8%,0.2%
O=C(NCCc1nnc2n1CCN(Cc1ccsc1)CC2)c1ccc(F)cc1,/,/,/,/,-5.2%,/
Cn1c(SCC(N)=O)nnc1-c1ccc(S(=O)(=O)N2CCCC2)cc1,/,2.6%,1.0%,/,-4.0%,0.2%
CN(Cc1ccc(C(C)(C)C)cc1)c1cccc2ccccc12,/,/,/,/,-2.9%,/
Cc1cc2n(n1)C(c1ccco1)Nc1ccccc1-2 (stereo not drawn),1.2%,-13.5%,8.6%,?,2.2%,-15.1%
CC(C)c1ccc(S(=O)(=O)c2nnn3c2nc(N2CCCCC2)c2sccc23)cc1,/,/,/,25.1µM*,-2.3%,-8.5%
Cc1cc(C)cc(N(CC(=O)NC2CCCCCC2)S(=O)(=O)c2c(C)[nH]c(=O)[nH]c2=O)c1,12.8%,-1.3%,0.708µM*,-0.2%,-2.9%,2.4%
N#Cc1c(NCCN)nc(-c2ccco2)c2c1CCCC2,3.2%,-56.1%,20.5%,8.91µM*,-7.0%,3.6%
CC(C)c1cc(=O)oc2c3c4c(cc12)CCCN4CCC3,?,-9.9%,?,28.2µM*,-5.5%,994.7%
CCN(CC)C(=O)N1CCN(/[N+]([O-])=N/Oc2ccc([N+](=O)[O-])cc2[N+](=O)[O-])CC1,/,/,/,/,-11.4%,/
CC(C)(C)NC(=O)CN(C(=O)c1ccc(CN2CCOCC2)o1)c1ccc2c(c1)OCCO2,-2.5%,19.3%,-16.6%,12.6µM*,-0.7%,-5.0%
CCN(CC)c1ccc(/C=C/c2ccc3ccccc3n2)cc1,/,/,/,-1.0%,-9.5%,/
C#CCOCCOCCOCCNc1nc(N2CCN(C(=O)CCCCCCCCCCNC(=O)[C@H](CO)n3cc(CCCSC)nn3)CC2)nc(N2CCN(C(=O)CCCCCCCCCCNC(=O)[C@H](CCCN=C(N)N)n3cc(C[C@@H](C)CC)nn3)CC2)n1,/,-33.4%,3.16µM*,0.3%,-10.9%,/
C/C(CC(=O)Nc1ccc(N(C)C)cc1)=N\NC(=O)c1ccc([N+](=O)[O-])cc1Cl,0.1%,-20.4%,-0.7%,25.1µM*,0.5%,-22.0%
CN(CCOc1ccc(Cl)cc1)C(=O)c1cc(-c2ccco2)nc2ccccc12,/,31.7%,5.9%,28.2µM*,-6.5%,/
COc1ccc(CC(NC(C)=O)C(=O)NC2CCN(c3nc(C)cc(C)c3C#N)CC2)c(OC)c1 (stereo not drawn),0.3%,-3.6%,-17.5%,12.6µM*,9.1%,-10.4%
